Source: PubChem BioAssay AID488922 (Johns Hopkins Ion Channel Center, 2010)
The whole screen tested about 310,000 compounds, of which about 3,800 (1.2%) were called active.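 How the source made its calls: active means ratio B-score over 3 SD below the library mean, with starting fluorescence within 5 SD of its mean; inactive means the rest, inconclusive results apart.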 What follows is part of a selection rich in actives, with near analogues and random picks from the rest.

molecular target: Potassium channel subfamily K member 9 (Homo sapiens) (UniProt Q9NPC2); test: blockers of human TASK-3 (KCNK9) channel – HEK293 cells, thallium flux, primary screen (AID 488922); settings: HEK293 KCNK9, FluxOR thallium flux fluorescence, at 10 µM; active compounds read low;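 on B-score: negative B-score means less thallium flux so channel inhibition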
Sequence (Q9NPC2 whole entry, looked up): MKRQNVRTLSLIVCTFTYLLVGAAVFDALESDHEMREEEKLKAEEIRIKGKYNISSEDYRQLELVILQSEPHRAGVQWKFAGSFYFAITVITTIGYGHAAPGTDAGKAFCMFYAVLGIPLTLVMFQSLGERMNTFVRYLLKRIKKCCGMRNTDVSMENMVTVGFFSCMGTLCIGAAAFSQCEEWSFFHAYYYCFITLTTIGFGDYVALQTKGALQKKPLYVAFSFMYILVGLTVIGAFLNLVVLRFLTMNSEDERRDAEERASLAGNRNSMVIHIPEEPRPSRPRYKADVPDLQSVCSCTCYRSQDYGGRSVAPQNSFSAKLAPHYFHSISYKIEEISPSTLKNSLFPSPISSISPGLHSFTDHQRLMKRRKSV

Row | SMILES | B-score
1 | CCCCCOC(=O)C1=C(C)Nc2nnnn2C1c1ccc(OC)c(OC)c1OC (stereo not drawn) | inactive
2 | CCOC(=O)CSc1nc2c(c(=O)n(C)c(=O)n2C)n1Cc1ccccc1F | inactive
3 | O=C(CNC(=O)c1ccc(F)cc1)c1ccccc1 | inactive
4 | CC(=O)c1ccccc1OCc1ccc(C(=O)c2ccccc2)cc1 | -6.64 (active)
5 | COc1ccc(/C(N)=N/OC(=O)Cc2ccccc2)cc1 | inactive
6 | COc1cc(-c2n[nH]c(=S)n2Cc2ccccc2)cc(OC)c1OC | inactive
7 | C/C(=N\NC(=O)CCn1nc(C)cc1C)C(C)(C)C | inactive
8 | CNC(C)C#Cc1ccc2sc3cc(OC)c(OC)cc3c(=O)c2c1 (stereo not drawn) | inactive
9 | CC(C)CC(CO)N1CCN(C(=O)c2ccc(Cl)cc2Cl)CCC1=O (stereo not drawn) | inactive
10 | Cc1ccc(CCN2CC(C(=O)NCCc3ccccc3)CC2=O)cc1 (stereo not drawn) | inactive
11 | CCC(C)NC(=O)CN(C1CCCCC1)S(C)(=O)=O (stereo not drawn) | inactive
12 | CCOc1ccc(CN(Cc2ccco2)S(=O)(=O)c2ccc(-n3cnnn3)c(OC)c2)cc1 | inactive
13 | Cc1nc2ccccc2c(=O)n1NC(=O)c1ccc(Cl)c([N+](=O)[O-])c1 | inactive
14 | O=C(NCCc1ccc(Cl)cc1Cl)c1cc([N+](=O)[O-])c[nH]c1=O | inactive
15 | CN(Cc1c(F)cccc1Cl)S(=O)(=O)c1cccs1 | inactive
16 | N#Cc1ccc(C(c2nnnn2CCc2ccccc2)N2CCCCCC2)cc1 (stereo not drawn) | -7.47 (active)
17 | CN(c1ccc(OCC(=O)O)cc1)S(=O)(=O)c1ccc2ccccc2c1 | inactive
18 | CCCCCCCC1(C)NC(=O)N(CC(=O)Nc2cc(C)on2)C1=O (stereo not drawn) | inactive
19 | CC(=O)N1Cc2ccccc2CC1C(=O)O (stereo not drawn) | inactive
20 | CCN(c1ccccc1)S(=O)(=O)c1cc2c(cc1C)n(C)c(=O)c(=O)n2C | inactive
21 | Cc1ccccc1NC(=S)NNC(=O)c1cccc(Br)c1 | inactive
22 | Cc1ccccc1NC(=O)Nc1ccccc1N1CCCCC1 | inactive
23 | Cc1ccc(OCCCn2c(=O)oc3ccccc32)cc1 | inactive
24 | CCOC(=O)CSc1nc2c(sc(=S)n2CCc2ccccc2)c(=O)n1Cc1ccco1 | -8.91 (active)
25 | COc1ccc(-c2c(C(C)=O)c(C)nc3sc4c(=O)n(-c5ccc(C)cc5)nnc4c23)cc1 | inactive
26 | CCC(C)n1c(-c2cc(OC)c(OC)c(OC)c2)nc2nc3ccccc3nc21 (stereo not drawn) | -15.1 (active)

Row | SMILES | B-score
27 | CCCCCC(O)c1cccc(OCc2ccc3ccccc3n2)c1 (stereo not drawn) | -16.3 (active)
28 | Cc1ccc(CN(Cc2cccnc2)C(=S)Nc2cccc(Cl)c2C)cc1 | -6.65 (active)
29 | COc1ccc(-c2nc3n(c(=O)c2C#N)CCS3)c(OC)c1 | inactive
30 | O=C(COc1ccc(Cl)cc1Cl)N/N=C/c1ccccn1 | -9.19 (active)
31 | Cc1ccc(-n2ncc3c(Nc4cccc(C(=O)O)c4)ncnc32)cc1 | inactive
32 | COc1ccccc1NC(=O)C1CCCN1S(=O)(=O)c1ccc(Cl)cc1 (stereo not drawn) | inactive
33 | Cc1ccc(N2C(=O)C(NC(=O)c3c(F)cccc3F)(C(F)(F)F)C3=C2CC(C)(C)CC3=O)cc1 (stereo not drawn) | inactive
34 | COc1ccc(/C=C2\CCCC3C2=NN(C(=O)c2scnc2C)C3c2ccc(OC)cc2)cc1 (stereo not drawn) | inactive
35 | CCCCCCCCCCOC(=O)Cn1c(COc2ccc(C)cc2)[n+](C)c2ccccc21 | -11.4 (active)
36 | CC(C)(C)NC(=O)COC(=O)c1cc(Br)ccc1Cl | inactive
37 | O=C(NCCCO)c1cc2c([nH]c3ccccc32)c(-c2ccc(F)cc2)n1 | inactive
38 | CCOc1ccc2[nH]c(=O)c(CN(Cc3nnnn3CCc3ccccc3)CC3CCCO3)cc2c1 (stereo not drawn) | -9.63 (active)
39 | CC(C)[C@@H](NC(=O)OC(C)(C)C)C(=O)NCC1CCC(C(=O)N[C@@H](Cc2ccccc2)C(=O)O)CC1 (stereo partly drawn) | inactive
40 | OCCCNC(c1ccccc1)c1ccc(O)cc1 (stereo not drawn) | inactive
41 | CCc1cc2c(=O)n(-c3ccccc3)c(SCC(=O)O)nc2s1 | inactive
42 | Cc1cc(C)nc(-n2nc(C)cc2NC(=O)c2ccc(F)cc2F)n1 | inactive
43 | COc1ccc(NC(=O)C(=O)NCC(=O)Nc2cccc(C(F)(F)F)c2)cc1 | inactive
44 | CCCNC(=O)CSc1nc(Cc2ccccc2)nc2ccccc12 | -7.59 (active)
45 | O=C(/C=C/Sc1ncn[nH]1)c1ccc(Cl)cc1 | inactive
46 | Cc1onc(-c2ccccc2Cl)c1C(=O)OCc1nnc(-c2ccccc2)o1 | inactive
47 | COC(=O)c1cc(NC(=O)CC2C(=O)NCCN2C(=O)c2ccc(F)cc2)cc(C(=O)OC)c1 (stereo not drawn) | inactive
48 | COc1ccc(OCCCC(=O)NCCc2ccccc2)cc1 | inactive
49 | c1ccc(CCn2nnnc2CN2CCN(C3CCCC3)CC2)cc1 | inactive
50 | COc1cccc(-c2cnc(OC(C)(C)C)nc2OC(C)(C)C)c1 | -8.72 (active)
51 | O=C(CCc1nnc2ccc(NCc3ccccc3Cl)nn12)NCC1CCN(C2CCCC2)C1 (stereo not drawn) | inactive
52 | COc1ccc(C2=NN(c3ccccc3)C(c3cccs3)C2)cc1 (stereo not drawn) | inactive

Row | SMILES | B-score
53 | Cc1ccc(CCNC(=O)c2ccc3nc4ccccc4c(=O)n3c2)cc1 | inactive
54 | OC(COCCC12CC3CC(CC(C3)C1)C2)CN1CCCCC1 (stereo not drawn) | inactive
55 | COc1ccc([N+](=O)[O-])cc1-c1nc2ccccc2nc1-c1ccccc1 | -9.17 (active)
56 | O=C(COC(=O)c1cccc(Br)c1)Nc1cccc2c1C(=O)c1ccccc1C2=O | inactive
57 | CC(C)CCNC(=O)C(C)N(C(=O)Cn1nnc(-c2ccc(F)cc2)n1)C1CCCC1 (stereo not drawn) | -8.61 (active)
58 | Cc1ccc(C2(C)NC(=O)N(CC(=O)Nc3ccccc3C(=O)N3CCCCC3)C2=O)cc1 (stereo not drawn) | inactive
59 | CNC(=O)C(=O)N/N=C/c1ccccn1 | inactive
60 | Cn1nc(C(F)(F)F)c2cc(C(=O)N3CCOCC3)sc21 | inactive
61 | Cc1cc(C)cc(Oc2c(C(F)(F)F)oc3cc(OCC(=O)O)ccc3c2=O)c1 | inactive
62 | CN1C2CCC1/C(=C\c1ccccc1Cl)C(=O)/C2=C\c1ccccc1Cl | -8.6 (active)
63 | NC(=O)c1ccc(NC(=O)COC(=O)c2c3c(nc4ccccc24)/C(=C\c2ccc4c(c2)OCO4)CCC3)cc1 | inactive
64 | O=C1CC2(CC(c3ccc(Cl)cc3)=NO2)C(=O)N1c1ccccc1 (stereo not drawn) | inactive
65 | CCSc1nsc(NC(=O)Nc2cccc(C(C)=O)c2)n1 | inactive
66 | Cc1cccc(NC(=O)c2sc3nc4c(c(-c5ccco5)c3c2N)CCC4)c1 | -10.4 (active)
67 | COc1cc(CCC(=O)N2CCN(c3ccccc3Cl)CC2)cc(OC)c1OC | inactive
68 | COc1cc(C(O)c2nc3ccccc3n2C)cc(OC)c1OC (stereo not drawn) | inactive
69 | COc1ccc(Cl)cc1NC(=O)COC(=O)C(CC(C)C)N1C(=O)C2CC=CCC2C1=O (stereo not drawn) | inactive
70 | Cc1ccc(-n2nc(-c3ccco3)cc2C(=O)NCc2cccnc2)cc1 | inactive
71 | Cc1cc(SCc2c(F)cccc2Cl)nc(=O)[nH]1 | inactive
72 | CCO[C@H]1OC(C(=O)NCc2ccccc2)=C[C@@H](c2coc3ccccc3c2=O)[C@@H]1CCCO | inactive
73 | CC12CCC(C(=O)N(c3cccc(Cl)c3)C1=O)C2(C)C (stereo not drawn) | inactive
74 | COc1ccc(-c2csc3ncnc(N4CCN(S(=O)(=O)c5cccc(F)c5)CC4)c23)cc1 | inactive
75 | NC(=O)c1c(NC(=O)c2ccccc2)sc2c1CCCC2 | inactive
76 | CS(=O)(=O)n1nc(-c2ccccc2)nc1NCc1ccco1 | inactive
77 | COc1cc(NC(=O)Nc2ccc(C)cc2)cc([N+](=O)[O-])c1 | inactive
78 | CC1=CC(=C(C#N)c2nc3ccccc3s2)C=C(C)N1c1ccc(F)cc1F | inactive

Row | SMILES | B-score
79 | Cc1nn(Cc2ccccc2Cl)c(C)c1NC(=O)Cn1nc([N+](=O)[O-])c(Cl)c1C | inactive
80 | CN(Cc1ccccc1)C(=O)COC(=O)c1ccccc1Nc1ccccc1 | inactive
81 | COc1ccc(OC)c(C(=O)c2coc3ccc(OC)cc23)c1 | -15 (active)
82 | O=C(Nc1ccc2c(c1)OCO2)c1sc2cc(Cl)ccc2c1Cl | inactive
83 | O=C1c2ccccc2C2=Nc3ccccc3SC(c3ccccc3F)C12 (stereo not drawn) | -9.81 (active)
84 | O=C(CSc1nnc(-c2cccnc2)n1Cc1ccco1)c1ccc(Cl)c(Cl)c1 | inactive
85 | Cc1ccc(C2CC(=O)NC(SCC(=O)OCc3ccccc3)=C2C#N)o1 (stereo not drawn) | inactive
86 | CN(C)c1ccc(/C=N/N(Cc2ccccc2)c2ccccc2)cc1 | inactive
87 | Cc1ccc(C(=O)N/C(=C\c2ccc(F)cc2)C(=O)NCCN2CCOCC2)cc1 | inactive
88 | CN(c1ccccc1)S(=O)(=O)c1cccc(C(=O)NNC(=O)c2ccncc2)c1 | inactive
89 | O=C(Cc1ccc2c(c1)CCCC2)Nc1ccccc1Cl | inactive
90 | N#CCOc1ccc(C2=NO[C@@H]3[C@@H]4C[C@@H]([C@H]5C(=O)N(c6ccc7c(c6)OCO7)C(=O)[C@@H]45)[C@H]23)cc1 | inactive
91 | Cc1ccccc1N1CCN(CC(=O)NCc2ccc(Cl)cc2)CC1 | inactive
92 | CCOC(=O)Cc1csc(SCC(=O)NC(C)C23CC4CC(CC(C4)C2)C3)n1 (stereo not drawn) | inactive
93 | CN1C(C(=O)NCc2ccco2)CC2Cn3c(nc4ccccc43)C21 (stereo not drawn) | inactive
94 | Cc1ccc(C(=O)Nc2ccc(C)c(S(=O)(=O)N(C)C)c2)s1 | inactive
95 | Cc1cc(C)n(-c2ccc(NC(=O)C3CCCCN3C(=O)c3cccs3)cc2)n1 (stereo not drawn) | inactive
96 | COc1ccc(Nc2ncnc3ccc(Br)cc23)c(OC)c1 | inactive
97 | Cc1ccc2c(c1)N(CC(=O)N(Cc1ccccn1)Cc1ccco1)C(=O)C(C(C)C)O2 (stereo not drawn) | inactive
98 | O=C(COc1ccc2c3c(c(=O)oc2c1)CCCC3)NCC(O)c1ccccc1 (stereo not drawn) | inactive
99 | CCC(=O)Nc1nnc(S(=O)(=O)N2CCCc3ccccc32)s1 | inactive
100 | CCC(C)(C)n1nnnc1C(c1ccccc1OC)N1CCSCC1 (stereo not drawn) | -7.08 (active)
101 | Cc1ccc(-c2cc(C(=O)N/N=C/C=C/c3ccco3)c3ccccc3n2)cc1C | inactive
102 | COCCCn1c(SCC(=O)Nc2oc(C)c3c(C)n[nH]c(=O)c23)nc2sc3c(c2c1=O)CCC3 | inactive
103 | CC(/C=N/NC(=O)c1cc(-c2ccc3ccccc3c2)n[nH]1)=C\c1ccco1 | -6.63 (active)
